# PubChem BioAssay (NCATS)
# “And” between values parts separate entries of the source, which are not always exact repeats. Equal values may be shown once. A number with no mark means an inactive call. Records with an inconclusive call do not appear. Where a call stands in place of a potency, no number is given. A structure can be active in one record and inactive in another. The source made the active and inactive calls. Unless noted, calls follow the shape of the dose curve; as a rule, active = well fitted curve in the direction sought with a large enough effect; inconclusive = small, poorly fitted or top-dose-only effect, or another doubt; inactive = no such curve, though single readings can be large; an effect the other way counts as inactive or inconclusive.
# Tests used:
# [1] = test system: WaGa; assay: qHTS assay to identify novel small-molecules to repurpose for Merkel cell carcinoma treatment (AID 1296009); conditions: MCC and control cell lines, CellTiter-Glo viability, 72 h; series mostly up to 46 µM; also: nearly all actives have a fitted effect of over 60% in size; also: potency is read from the fitted curve at half-maximal effect
# Method in brief: (§1)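 Cells were incubated with compound for 72 hr at 37 degree celsius before CellTiter-Glo addition. Luminescence was normalized with no-cell wells as full cytotoxicity and DMSO as baseline.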
# [2] = test system: C33A; assay: Primary qHTS to identify gynecologic anti-cancer compounds using libraries of approved drugs and bioactive compounds (AID 1345084); conditions: Gynecologic cancer cell panel viability, ATPlite luminescence, 48 h; series mostly up to 57.5 µM; also: nearly all actives have a fitted effect of over 55% in size; also: potency is read from the fitted curve at half-maximal effect
# Method in brief: (§2)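 Five-concentration response, 48 h; readout is ATP-driven luciferase luminescence.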
# [3] = test system: CAOV3; assay: as above; conditions: Gynecologic cancer cell panel viability, ATPlite luminescence, 48 h; series mostly up to 57.5 µM
# Method in brief: as §2
# [4] = test system: CASKI; assay: as above; conditions: Gynecologic cancer cell panel viability, ATPlite luminescence, 48 h; series mostly up to 57.5 µM
# Method in brief: as §2
# [5] = test system: Es-2; assay: as above; conditions: Gynecologic cancer cell panel viability, ATPlite luminescence, 48 h; series mostly up to 57.5 µM
# Method in brief: as §2
# [6] = test system: HeLa; assay: as above; conditions: Gynecologic cancer cell panel viability, ATPlite luminescence, 48 h; series mostly up to 57.5 µM
# Method in brief: as §2
# [7] = test system: Hek293T; assay: as above; conditions: Gynecologic cancer cell panel viability, ATPlite luminescence, 48 h, control line for the selectivity index; series mostly up to 57.5 µM
# Method in brief: as §2
# [8] = test system: JEG-3; assay: as above; conditions: Gynecologic cancer cell panel viability, ATPlite luminescence, 48 h; series mostly up to 57.5 µM
# Method in brief: as §2
# [9] = test system: SKOV3; assay: as above; conditions: Gynecologic cancer cell panel viability, ATPlite luminescence, 48 h; series mostly up to 57.5 µM
# Method in brief: as §2
# [10] = test system: Tov-21-G; assay: as above; conditions: Gynecologic cancer cell panel viability, ATPlite luminescence, 48 h; series mostly up to 57.5 µM
# Method in brief: as §2
# [11] = test system: Tov112D; assay: as above; conditions: Gynecologic cancer cell panel viability, ATPlite luminescence, 48 h; series mostly up to 57.5 µM
# Method in brief: as §2
# [12] = test system: OV90; assay: as above; conditions: Gynecologic cancer cell panel viability, ATPlite luminescence, 48 h; series mostly up to 57.5 µM
# Method in brief: as §2
# [13] = test system: PA-1; assay: as above; conditions: Gynecologic cancer cell panel viability, ATPlite luminescence, 48 h; series mostly up to 57.5 µM
# Method in brief: as §2
# [14] = Drug repurposing screens with cells derived from glioblastoma tumor samples (AID 1345199); conditions: GBM patient neurospheres viability, ATP luminescence, 48 h; also: nearly all actives have a fitted effect of over 40% in size; also: potency is read from the fitted curve at half-maximal effect
# Method in brief: (§3)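 Four patient lines of CD133+ GBM neurospheres were screened at several concentrations; hits were retested in those lines plus three slower-growing GBM lines, using 48-hour treatment and ATP-based viability.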
# [15] = test system: astro; assay: as above; conditions: viability, ATP luminescence, 48 h; series mostly up to 45.9 µM
# Method in brief: as §3
# [16] = test system: UISO; assay: qHTS assay to identify novel small-molecules to repurpose for Merkel cell carcinoma treatment (AID 1296009); conditions: MCC and control cell lines, CellTiter-Glo viability, 72 h; series mostly up to 46 µM; also: nearly all actives have a fitted effect of over 60% in size; also: potency is read from the fitted curve at half-maximal effect
# Method in brief: as §1
# [17] = molecular target: Nuclear receptor subfamily 1 group I member 2 (Rattus norvegicus) (UniProt Q9R1A7); assay: qHTS assay for small molecule activators of the rat pregnane X receptor (rPXR) signaling pathway (AID 651751; call rule not given here); conditions: rPXR reporter cells, luciferase (One-Glo), 24 h
# [18] = qHTS assay for small molecule activators of the human pregnane X receptor (PXR) signaling pathway (AID 720659; call rule not given here)
# [19] = at 45.9 µM (top of the series), tumour line B
# [20] = at 45.9 µM (top of the series), tumour line D
# [21] = at 46 µM (top of the series), tumour line A
# [22] = at 46.1 µM (top of the series), tumour line C
# Nuclear receptor subfamily 1 group I member 2 (Rattus norvegicus), sequence (Q9R1A7 whole entry, looked up): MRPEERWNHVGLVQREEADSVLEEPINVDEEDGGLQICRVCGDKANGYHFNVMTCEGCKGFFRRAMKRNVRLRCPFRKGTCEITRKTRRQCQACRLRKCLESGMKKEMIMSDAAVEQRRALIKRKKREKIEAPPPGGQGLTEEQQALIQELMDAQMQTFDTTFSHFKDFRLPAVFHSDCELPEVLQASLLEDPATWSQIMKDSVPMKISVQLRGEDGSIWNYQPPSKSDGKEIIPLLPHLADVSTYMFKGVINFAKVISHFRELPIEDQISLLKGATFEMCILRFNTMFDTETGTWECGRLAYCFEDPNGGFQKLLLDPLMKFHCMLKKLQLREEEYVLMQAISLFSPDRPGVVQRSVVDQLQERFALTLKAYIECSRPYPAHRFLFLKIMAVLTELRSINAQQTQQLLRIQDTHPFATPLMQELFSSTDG
smiles,measurement,setting,value
CCOC(=O)N1CCC(Nc2ccc(Cl)cc2N)CC1,Potency,[1],inactive
same,Potency,[2],inactive
same,Potency,[3],inactive
same,Potency,[4],inactive
same,Potency,[5],inactive
same,Potency,[6],inactive
same,Potency,[7],inactive
same,Potency,[8],inactive
same,Potency,[9],inactive
same,Potency,[10],inactive
same,Potency,[11],inactive
CC1CN(c2cc3c(cc2F)c(=O)c(C(=O)O)cn3-c2ccc(F)cc2F)CCN1 (stereo unspecified),Potency,[2],inactive
same,Potency,[3],inactive
same,Potency,[4],inactive
same,Potency,[5],inactive
same,"activity change, negative = cytotoxicity",[6],5.19% [at 6.55 µM]
same,"activity change, negative = cytotoxicity",[7],-5.43% [at 6.55 µM]
same,"activity change, negative = cytotoxicity",[8],13.6% [at 6.55 µM]
same,"activity change, negative = cytotoxicity",[12],18.6% [at 6.55 µM]
same,"activity change, negative = cytotoxicity",[13],6.96% [at 6.55 µM]
same,"activity change, negative = cytotoxicity",[9],-2.15% [at 6.55 µM]
same,"activity change, negative = cytotoxicity",[10],-0.759% [at 6.55 µM]
same,"activity change, negative = cytotoxicity",[11],-5.84% [at 6.55 µM]
same,"activity, negative = cell killing",[14]; [19],-0.773%
same,"activity, negative = cell killing",[14]; [20],-11%
same,"activity, negative = cell killing",[14]; [21],-6.24%
same,"activity, negative = cell killing",[14]; [22],-10.7%
same,Potency,[15],inactive
COc1c(N2C[C@@H]3CCCN[C@@H]3C2)c(F)cc2c(=O)c(C(=O)O)cn(C3CC3)c12,Potency,[2],inactive
same,Potency,[3],inactive
same,Potency,[4],inactive
same,Potency,[5],inactive
same,Potency,[6],inactive
same,Potency,[7],inactive
same,Potency,[8],inactive
same,Potency,[12],inactive
same,Potency,[13],inactive
same,Potency,[9],inactive
same,Potency,[10],inactive
same,Potency,[11],inactive
Cc1cc(OCCOCC[N+](C)(C)Cc2ccccc2)ccc1C(C)(C)CC(C)(C)C,Potency,[16],4.22 µM (active)
same,Potency,[5],inactive
same,Potency,[6],inactive
same,Potency,[8],inactive
same,Potency,[10],inactive
same,Potency,[15],15.8 µM (active)
CCCCCCCCCCCCCCCCCCNC(=O)OC1CCN(C(=O)OC[C@H](COC(=O)N(Cc2cccc[n+]2CC)C(=O)c2ccccc2OC)OC)CC1,Potency,[16],6.68 µM (active)
same,Potency,[3],15.8 µM (active)
same,Potency,[4],15.8 µM (active)
same,Potency,[8],inactive
same,Potency,[12],28.2 µM (active)
same,Potency,[13],12.6 µM (active)
same,Potency,[9],20 µM (active)
same,Potency,[10],25.1 µM (active)
same,Potency,[15],10 µM (active)
OCc1c[nH]c2ccccc12,Potency,[16],10.9 µM (active)
same,Potency,[2],35.5 µM (active)
same,max response,[17],0.925%
same,outcome,[18],inactive
O=C1Nc2cc(Cl)ccc2Oc2ccccc21,Potency,[1],inactive
same,Potency,[2],inactive
same,Potency,[3],inactive
same,Potency,[4],inactive
same,Potency,[5],inactive
same,Potency,[6],inactive
same,Potency,[7],inactive
same,Potency,[8],inactive
same,Potency,[12],inactive
same,Potency,[13],inactive
same,Potency,[9],inactive
same,Potency,[10],inactive
same,Potency,[11],inactive
Cc1nn(-c2ccccc2)c(C)c1/C=N/N1CCN(Cc2ccccc2)CC1,Potency,[2],inactive
same,Potency,[3],inactive
same,Potency,[4],inactive
same,Potency,[5],inactive
same,Potency,[6],inactive
same,Potency,[7],inactive
same,Potency,[8],inactive
same,Potency,[12],inactive
same,Potency,[13],inactive
same,Potency,[9],inactive
same,Potency,[10],inactive
same,Potency,[11],inactive
N[C@@H](Cn1ccc(=O)c(O)c1)C(=O)O,"activity change, negative = cytotoxicity",[2],19.3% [at 6.55 µM]
same,"activity change, negative = cytotoxicity",[3],11.6% [at 6.55 µM]
same,"activity change, negative = cytotoxicity",[4],1.33% [at 6.55 µM]
same,"activity change, negative = cytotoxicity",[5],4.8% [at 6.55 µM]
same,"activity change, negative = cytotoxicity",[6],-0.102% [at 6.55 µM]
same,"activity change, negative = cytotoxicity",[7],-0.477% [at 6.55 µM]
same,"activity change, negative = cytotoxicity",[8],1.6% [at 6.55 µM]
same,"activity change, negative = cytotoxicity",[12],12.3% [at 6.55 µM]
same,"activity change, negative = cytotoxicity",[13],16.1% [at 6.55 µM]
same,"activity change, negative = cytotoxicity",[9],23.2% [at 6.55 µM]
same,"activity change, negative = cytotoxicity",[10],-4.16% [at 6.55 µM]
same,"activity change, negative = cytotoxicity",[11],12.5% [at 6.55 µM]
CN1CCC(Nc2ncc3ncnc(Nc4ccc(F)c(Cl)c4)c3n2)CC1,Potency,[16],inactive
same,Potency,[4],inactive
same,Potency,[5],inactive
same,Potency,[6],inactive
same,Potency,[10],inactive
same,Potency,[11],inactive
same,Potency,[15],17.8 µM (active)
CC[N+](CC)(CC)CCOC(=O)C(C1CCCC1)C1CCCC1,Potency,[1],9.44 µM (active)
same,Potency,[2],inactive
same,Potency,[3],inactive
same,Potency,[5],inactive
same,Potency,[6],inactive
same,Potency,[7],inactive
same,Potency,[8],inactive
same,Potency,[9],inactive
same,Potency,[10],inactive
same,Potency,[11],inactive
same,Potency,[15],inactive
CC(NN)c1ccccc1 (stereo unspecified),Potency,[2],inactive
same,Potency,[3],inactive
same,Potency,[4],inactive
same,Potency,[5],inactive
same,Potency,[6],inactive
same,Potency,[7],inactive
same,Potency,[8],inactive
same,Potency,[12],inactive
same,Potency,[13],inactive
same,Potency,[10],inactive
same,Potency,[11],inactive
same,"activity, negative = cell killing",[14]; [19],-17.4%
same,"activity, negative = cell killing",[14]; [20],-5.52%
same,"activity, negative = cell killing",[14]; [21],-23.7%
same,"activity, negative = cell killing",[14]; [22],-0.872%
same,Potency,[15],inactive
COc1c(C)c2c(c(O)c1C/C=C(\C)CCC(=O)OCCN1CCOCC1)C(=O)OC2,Potency,[1],inactive
same,Potency,[3],inactive
same,Potency,[8],inactive
same,Potency,[10],2 µM (active)
CO/N=C(/C(=O)N[C@@H]1C(=O)N2C(C(=O)[O-])=C(C[n+]3ccn4ncccc43)CS[C@H]12)c1nsc(N)n1,Potency,[2],inactive
same,Potency,[3],inactive
same,Potency,[4],inactive
same,Potency,[5],inactive
same,Potency,[6],inactive
same,Potency,[7],inactive
same,Potency,[8],inactive
same,Potency,[12],inactive
same,Potency,[13],inactive
same,Potency,[9],inactive
same,Potency,[10],inactive
same,Potency,[11],inactive
same,"activity, negative = cell killing",[14]; [19],-6.03% and -3.53%
same,"activity, negative = cell killing",[14]; [20],-11.1% and -14%
same,Potency,[14]; tumour line A,8.91 µM (active)
same,Potency,[15],inactive
O=C1[C@@H]2[C@H]3CC[C@H](C3)[C@@H]2C(=O)N1CCCCN1CCN(c2ncccn2)CC1,Potency,[2],inactive
same,Potency,[3],inactive
same,Potency,[4],inactive
same,Potency,[5],inactive
same,Potency,[6],inactive
same,Potency,[7],inactive
same,Potency,[8],inactive
same,Potency,[12],inactive
same,Potency,[13],inactive
same,Potency,[9],inactive
same,Potency,[10],inactive
same,Potency,[11],inactive
same,"activity, negative = cell killing",[14]; [19],-7.9%
same,"activity, negative = cell killing",[14]; [22],-10.5%
same,Potency,[14]; tumour line A,12.6 µM (active)
same,Potency,[15],inactive
